Test [1] can be described thus: NCATS anti-infectives library activity on the primary C. elegans qHTS viability assay (AID 1745855; calls by dose curve). The settings on record: C. elegans worm area imaging, day 7; at 41.8 µM (top of the series). In outline:
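GFP read-out by 488 nm laser cytometry at day 0, 3 and 7, gated on object perimeter, area and peak intensity, scored viability of PE254-GFP-FLuc worms exposed to compound in S medium with bacterial capsules at 21 °C.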

Test [2] in a line: Viability counterscreen for antagonist of constitutive androstane receptor (CAR) against the NCATS DSHEA and TCM libraries (AID 1794837).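 Note: compound exposure lasted 24 h before viability reading; 0% is about no effect.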 The method, boiled down: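 Fluorescence from CellTiter-Fluor reports live-cell protease activity in HepG2-CYP2B6-hCAR cells treated for 24 h with substances alongside 48 uM CITCO.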
A general note: The purpose of a counterscreen is to sort out artefacts and off-target activity.

Test [3] can be described thus: Viability counterscreen for agonist of constitutive androstane receptor (CAR) against the NCATS DSHEA and TCM libraries (AID 1794838).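 Note: cells exposed to compound for 24 h; 0% is about no effect.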 The method, boiled down: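 In agonist mode, PK11195 is added at 0.75 uM final to HepG2-CYP2B6-hCAR cells dosed with test substances. Cultures incubate 24 h at 37C before a protease-based fluorogenic viability readout.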
In test [4] the target is Nuclear receptor subfamily 1 group I member 3 (Homo sapiens) (UniProt Q14994). Nature of the test: Primary qHTS for agonist of constitutive androstane receptor (CAR) against the NCATS DSHEA and TCM libraries (AID 1794839).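 Note: HepG2 cells expressing human CAR with a CYP2B6 reporter plus PK11195 antagonist; luciferase reporter luminescence read with ONE-Glo; 0% is about no effect.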 The method, boiled down:
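Cells stably carrying hCAR and a CYP2B6 reporter (HepG2 background) are seeded and allowed 5 h to adhere. Substances at multiple concentrations are added alongside 0.75 µM PK11195, and luciferase signal is measured after 24 h.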
(In general: qHTS replaces the single test concentration by a dilution series.)

A short description of test [5]: HepG2 viability counterscreen (readout 2: ATP content) against the NCATS DSHEA and TCM libraries (AID 1794840).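 Note: HepG2 cells exposed to substances for about 24 h; 0% is about no effect.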 In outline: (§1)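 Cytotoxicity was assessed in HepG2 cells plated at 1,000 cells/well and exposed for about 24 hours to a concentration series. Protease activity and ATP content were measured sequentially in each well.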
Test [6] in a line: HepG2 viability counterscreen (readout 1: protease activity) against the NCATS DSHEA and TCM libraries (AID 1794841).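 Note: cells exposed to compounds for about 24 h before the protease read; 0% is about no effect.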 The method, boiled down:
as §1

In test [7] the target is Cytochrome P450 3A4 (Homo sapiens) (UniProt P08684). Nature of the test: qHTS for inhibitors of CYP3A4 against the NCATS DSHEA and TCM libraries (AID 1919971).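 Note: % is set by controls: 0 for no effect and ±100 for the full control effect; inhibition lowers luminescence from luciferin made by CYP3A4.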 In outline:
(§2)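 Concentration-response screening with isoform-matched pro-luciferin substrates. The CYP reaction was initiated by NADPH regenerating solution and ran 30-45 min in darkness at room temperature.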

Test [8] has as its target Cytochrome P450 2D6 (Homo sapiens) (UniProt P10635). The test is described as follows: qHTS for inhibitors of CYP2D6 against the NCATS DSHEA and TCM libraries (AID 1919972). Note: % is set by controls: 0 for no effect and ±100 for the full control effect. The method, boiled down: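 CYP2D6 enzyme with pro-luciferin substrate in manufacturer buffer (typically 100 mM KPO4), preincubated 15 min RT with substances (most at 19.5 nM upward); NADPH regeneration system (1x) started 30–45 min RT reaction; P450-Glo luminescence read after 30 min; quinidine as intraplate control.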

The target of test [9] is Cytochrome P450 2C9 (Homo sapiens) (UniProt P11712). The test is described as follows: qHTS for inhibitors of CYP2C9 against the NCATS DSHEA and TCM libraries (AID 1919973).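 Note: luminogenic pro-luciferin CYP2C9 substrate turned into luciferin with NADPH regeneration; % is set by controls: 0 for no effect and ±100 for the full control effect.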 In outline: as §2
Sequence of Cytochrome P450 2C9 (Homo sapiens) (P11712 whole entry, looked up): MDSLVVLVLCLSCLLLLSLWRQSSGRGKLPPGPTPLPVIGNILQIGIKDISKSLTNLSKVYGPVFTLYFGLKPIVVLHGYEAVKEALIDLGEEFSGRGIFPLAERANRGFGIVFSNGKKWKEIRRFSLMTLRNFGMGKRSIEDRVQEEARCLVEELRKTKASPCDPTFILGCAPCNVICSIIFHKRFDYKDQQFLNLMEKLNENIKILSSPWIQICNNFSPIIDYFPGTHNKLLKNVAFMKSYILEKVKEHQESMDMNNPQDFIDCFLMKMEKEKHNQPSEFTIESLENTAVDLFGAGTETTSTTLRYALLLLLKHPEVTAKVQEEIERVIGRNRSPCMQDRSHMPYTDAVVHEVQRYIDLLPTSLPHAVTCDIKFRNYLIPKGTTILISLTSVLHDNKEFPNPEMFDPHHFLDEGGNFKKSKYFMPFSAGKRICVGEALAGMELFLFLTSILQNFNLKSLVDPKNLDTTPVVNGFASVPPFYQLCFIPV
Test [10] concerns the target Cytochrome P450 2C19 (Homo sapiens) (UniProt P33261). Nature of the test: qHTS for inhibitors of CYP2C19 against the NCATS DSHEA and TCM libraries (AID 1919974). For activity change, negative = inhibition: % is set by controls: 0 for no effect and ±100 for the full control effect.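 Note: luminescence from luciferin released by CYP2C19 oxidation of a pro-luciferin substrate.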 Note: potency is the fitted concentration of half-maximal effect. In outline:
as §2

The nature of test [11]: KB-3-1 P-gp reporter qHTS against the NCATS DSHEA and TCM libraries (AID 1919975). Note: 0% is about no effect. In outline:
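72 h exposure of KB-3-1 cells (DMEM, 10% FBS) to DSHEA/TCM samples, concentration-response; cell viability measured as CellTiter-Glo luminescence after 30 min at room temperature.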

Test [12] deals with Cytochrome P450 1A2 (Homo sapiens) (UniProt P05177). The test is described as follows: qHTS for inhibitors of CYPIA2 against the NCATS DSHEA and TCM libraries (AID 1919976).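 For activity change, negative = inhibition: light from luciferin formed by CYP1A2 from a pro-luciferin substrate; % is set by controls: 0 for no effect and ±100 for the full control effect.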 Note: potency is the fitted concentration of half-maximal effect. In outline:
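Enzyme and pro-luciferin substrate, or substrate alone as no-enzyme background, are pre-incubated with test samples for 15 min at room temperature. NADPH regeneration system (1x final) initiates a 30-45 min dark reaction; luciferase detection reagent follows before luminescence reading.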

The nature of test [13]: qHTS Counterscreen for compound interference against the NCATS DSHEA and TCM libraries (AID 1919978). Note: % of control where 0% means no effect. The settings on record: firefly luciferase detection reagent interference, luminescence. In outline: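 Read-out is luminescence after 30 min at RT with luciferin detection reagent. Before that, compounds (19.5 nM to 39.8 uM final) sat 15 min at RT with 1 uM D-luciferin or 100 mM potassium phosphate buffer. PTC124 served as intraplate control.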

Test [14] concerns the target Glutathione peroxidase 1 (Homo sapiens) (UniProt P07203). The test is described as follows: Primary qHTS Assay for Inhibitors of Recombinant Selenoprotein Glutathione Peroxidase 1 (GPX1) (AID 1845191). Note: nearly all actives have a fitted effect of over 65% in size. In outline:
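GR-coupled readout: NADPH consumption tracked by fluorescence, ex 340/em 450 nm, at t=0 and after 15 min at RT. Final mix 10 nM GPX1, 1 mM GSH, 0.5 mM CHP, 0.5 mM NADPH, 100 nM GR, 0.01% BSA, following 30 min enzyme–compound preincubation.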

Test [15] has as its target Phospholipid hydroperoxide glutathione peroxidase GPX4 (Homo sapiens) (UniProt P36969). Nature of the test: Primary qHTS Assay for Inhibitors of Recombinant Selenoprotein Glutathione Peroxidase 4 (GPX4) (AID 1845192). Note: nearly all actives have a fitted effect of over 65% in size. In outline:
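Steps: GPX4 plus compound, 30 min RT; add GR/GSH/NADPH master mix; start with cumene hydroperoxide; read 340/450 nm fluorescence at 0 and 15 min. Finals were 200 nM GPX4, 1 mM GSH, 0.5 mM CHP, 0.5 mM NADPH, 100 nM GR.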

Unmarked numbers belong to inactive results. Records with an inconclusive call do not appear. The source made the active and inactive calls. Unless noted, calls come from the whole dose curve; as a rule, active = well fitted curve in the direction sought with a large enough effect; inconclusive = small, poorly fitted or top-dose-only effect, or another doubt; inactive = no such curve, though single readings can be large; an effect the other way counts as inactive or inconclusive.

Sequence of Phospholipid hydroperoxide glutathione peroxidase GPX4 (Homo sapiens) (P36969 whole entry, looked up): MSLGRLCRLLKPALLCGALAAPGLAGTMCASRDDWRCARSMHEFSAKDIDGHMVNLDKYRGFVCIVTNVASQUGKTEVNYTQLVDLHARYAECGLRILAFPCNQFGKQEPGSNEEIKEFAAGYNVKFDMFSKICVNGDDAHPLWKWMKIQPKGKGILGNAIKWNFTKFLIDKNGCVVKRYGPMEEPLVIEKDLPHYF
Sequence of Glutathione peroxidase 1 (Homo sapiens) (P07203 whole entry, looked up): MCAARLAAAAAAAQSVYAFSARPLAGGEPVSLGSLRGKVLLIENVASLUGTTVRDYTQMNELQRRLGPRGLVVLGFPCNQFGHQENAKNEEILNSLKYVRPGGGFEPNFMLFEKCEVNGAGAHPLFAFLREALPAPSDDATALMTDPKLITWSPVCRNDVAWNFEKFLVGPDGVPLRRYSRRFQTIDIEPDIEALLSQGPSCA
Sequence of Cytochrome P450 2D6 (Homo sapiens) (P10635 whole entry, looked up): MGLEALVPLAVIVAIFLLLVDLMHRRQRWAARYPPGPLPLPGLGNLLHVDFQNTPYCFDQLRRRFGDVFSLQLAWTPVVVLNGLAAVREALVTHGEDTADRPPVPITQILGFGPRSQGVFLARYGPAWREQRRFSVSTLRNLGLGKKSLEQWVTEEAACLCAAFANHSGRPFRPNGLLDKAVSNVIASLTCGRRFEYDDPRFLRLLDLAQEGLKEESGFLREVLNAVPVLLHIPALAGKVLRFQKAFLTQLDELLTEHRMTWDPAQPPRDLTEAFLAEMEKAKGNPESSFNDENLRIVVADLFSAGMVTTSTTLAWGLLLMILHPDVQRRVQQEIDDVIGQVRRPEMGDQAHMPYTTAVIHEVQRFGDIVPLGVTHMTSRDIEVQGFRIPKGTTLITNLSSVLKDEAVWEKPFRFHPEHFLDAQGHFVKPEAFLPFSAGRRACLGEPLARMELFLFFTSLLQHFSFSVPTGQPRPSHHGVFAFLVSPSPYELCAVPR
Sequence of Cytochrome P450 3A4 (Homo sapiens) (P08684 whole entry, looked up, canonical isoform): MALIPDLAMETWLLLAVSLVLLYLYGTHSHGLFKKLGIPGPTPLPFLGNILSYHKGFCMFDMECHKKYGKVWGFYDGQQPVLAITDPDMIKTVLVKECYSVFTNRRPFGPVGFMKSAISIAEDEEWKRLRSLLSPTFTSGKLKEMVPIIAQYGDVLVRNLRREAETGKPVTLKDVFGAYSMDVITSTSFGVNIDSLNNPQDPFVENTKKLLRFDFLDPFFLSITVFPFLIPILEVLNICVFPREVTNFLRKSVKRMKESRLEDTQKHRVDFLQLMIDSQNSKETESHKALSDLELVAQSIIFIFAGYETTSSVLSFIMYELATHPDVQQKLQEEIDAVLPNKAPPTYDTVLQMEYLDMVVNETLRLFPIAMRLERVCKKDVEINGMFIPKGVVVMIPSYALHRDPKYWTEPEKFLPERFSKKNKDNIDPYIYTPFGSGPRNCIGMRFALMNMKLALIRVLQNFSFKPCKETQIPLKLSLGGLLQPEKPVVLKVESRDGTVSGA
Sequence of Cytochrome P450 2C19 (Homo sapiens) (P33261 whole entry, looked up): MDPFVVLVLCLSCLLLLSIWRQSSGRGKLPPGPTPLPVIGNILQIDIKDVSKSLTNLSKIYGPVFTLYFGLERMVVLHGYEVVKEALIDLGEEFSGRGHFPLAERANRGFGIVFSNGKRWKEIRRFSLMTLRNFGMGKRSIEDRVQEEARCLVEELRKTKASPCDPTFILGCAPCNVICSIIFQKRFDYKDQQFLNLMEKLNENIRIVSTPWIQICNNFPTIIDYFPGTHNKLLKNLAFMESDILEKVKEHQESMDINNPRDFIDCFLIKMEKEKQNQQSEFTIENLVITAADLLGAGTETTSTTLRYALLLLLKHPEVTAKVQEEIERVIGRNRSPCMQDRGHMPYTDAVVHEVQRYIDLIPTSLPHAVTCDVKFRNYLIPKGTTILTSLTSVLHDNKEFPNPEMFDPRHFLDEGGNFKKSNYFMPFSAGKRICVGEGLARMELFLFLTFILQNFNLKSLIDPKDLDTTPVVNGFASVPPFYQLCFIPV
Sequence of Nuclear receptor subfamily 1 group I member 3 (Homo sapiens) (Q14994 whole entry, looked up): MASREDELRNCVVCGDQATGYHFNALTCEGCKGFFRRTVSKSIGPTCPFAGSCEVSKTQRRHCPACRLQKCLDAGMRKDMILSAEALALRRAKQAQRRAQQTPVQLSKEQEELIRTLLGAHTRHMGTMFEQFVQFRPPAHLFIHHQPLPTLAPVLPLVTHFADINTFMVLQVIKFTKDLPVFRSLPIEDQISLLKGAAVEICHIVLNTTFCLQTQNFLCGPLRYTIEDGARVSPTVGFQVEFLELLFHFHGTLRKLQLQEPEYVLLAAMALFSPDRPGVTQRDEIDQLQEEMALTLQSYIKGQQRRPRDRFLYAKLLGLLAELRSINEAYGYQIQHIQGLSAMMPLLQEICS
Sequence of Cytochrome P450 1A2 (Homo sapiens) (P05177 whole entry, looked up): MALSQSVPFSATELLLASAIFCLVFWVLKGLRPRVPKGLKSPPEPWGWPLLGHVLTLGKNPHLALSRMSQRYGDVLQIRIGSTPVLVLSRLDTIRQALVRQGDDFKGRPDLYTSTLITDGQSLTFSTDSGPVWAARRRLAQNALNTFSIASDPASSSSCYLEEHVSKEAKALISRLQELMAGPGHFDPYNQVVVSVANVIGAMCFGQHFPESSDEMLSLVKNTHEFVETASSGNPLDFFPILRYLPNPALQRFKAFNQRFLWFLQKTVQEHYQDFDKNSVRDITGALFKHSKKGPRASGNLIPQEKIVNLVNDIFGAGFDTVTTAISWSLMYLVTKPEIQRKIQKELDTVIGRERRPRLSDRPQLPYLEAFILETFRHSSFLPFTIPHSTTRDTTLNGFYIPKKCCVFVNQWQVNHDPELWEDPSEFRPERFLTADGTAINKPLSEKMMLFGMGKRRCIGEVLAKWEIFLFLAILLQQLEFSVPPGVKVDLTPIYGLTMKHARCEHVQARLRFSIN

As to `Clc1ccc2c(c1)N=C(N1CCNCC1)c1ccccc1N2`, the result in test [1] was inactive.

For `C[N+](C)(C)CCO`, the compound was classed as inactive in [2], in test [3], in test [4], in [5], in [6] and in test [7]. The compound was called inactive in [8], in test [9] and in [11]. In addition, the Potency entry in [10] and in test [12] was “inactive” in each case. Further, in test [13], the max response was 2.09%.

Regarding `O=C(O)CCCC[C@@H]1SC[C@@H]2NC(=O)N[C@@H]21`, the compound was classed as inactive in test [2], in test [3], in test [4], in test [5], in test [6] and in test [7]. Moreover, the compound was classed as inactive in [8], in [9] and in test [11]. The Potency in test [10] is 3.55 µM (active); in test [12] it was 3.98 µM (active). Further, the max response in test [13] is 3.76%.

For `NCC[C@H](O)C(=O)N[C@@H]1C[C@H](N)[C@@H](O[C@H]2O[C@H](CN)[C@@H](O)[C@H](O)[C@@H]2O)[C@H](O)[C@@H]1O[C@H]1O[C@H](CO)[C@@H](O)[C@H](N)[C@@H]1O`, the activity, negative = inhibition in test [14] is -13.8% [at 0.4 µM]. The activity change, negative = inhibition in test [15] was -16.2% [at 0.409 µM].

As for `CCCCCC1Nc2cc(C(F)(F)F)c(S(N)(=O)=O)cc2S(=O)(=O)N1` (stereo unspecified), the Potency result in [14] and in test [15] was “inactive” each time.

For `COc1ccc2c(c1)c(CC(=O)OC/C=C(\C)CC/C=C(\C)CCC=C(C)C)c(C)n2C(=O)c1ccc(Cl)cc1`, the Potency result in [14] and in test [15] was “inactive” each time.

Take `CCO[C@H](Cc1ccc(OCCc2ccc(OS(C)(=O)=O)cc2)cc1)C(=O)O`: the Potency entry in [14] and in test [15] was “inactive” throughout.

For `C[C@@H]1CCC[C@H](C)N1CCCC(O)(c1ccccc1)c1ccccn1` (stereo partly specified), the Potency result in [14] and in [15] was “inactive” in each case.

Turning to `CN(C)CCCOC1(Cc2ccccc2)CCCCCC1`, the Potency entry in [14] and in test [15] was “inactive” in each case.

`Cc1ccc(O)cc1`: the Potency result in test [14] and in test [15] was “inactive” throughout.

As for `Cc1ccc(C(=O)Oc2ccc(C(O)CNC(C)(C)C)cc2OC(=O)c2ccc(C)cc2)cc1` (stereo unspecified), the Potency entry in [14] and in test [15] was “inactive” each time.

These data come from PubChem BioAssay (NCATS).
